A selection: hits, their analogues and other compounds. The true share with any hit is near 4%.
GRIN3A LBD mod – modulates the human NR3A ligand-binding domain | NR3A LBD differential scanning fluorimetry, Tm shift; 0% = protein alone, 100% = glycine-bound protein | Tm shift relative to glycine control, % at 25 µM | 2.5% of 340,000 active | AID 1259313;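 active means melting temperature shift of at least 10% of the positive control shift, at one fixed dose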
ADAM10 inh – inhibitors of human ADAM10; O14672; recombinant ADAM10, EDANS/DABCYL FRET peptide cleavage, 3 h; inhibition, % at 7 µM; 0.62% of 370,000 active; AID 720582;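 active means inhibition above a per-campaign cutoff equal to the mean of compounds falling between control-based bounds plus 3 SD, cut at about 20% in these data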;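 further: 0% = DMSO wells while the 100% control is not disclosed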
ADAM17 inh – inhibitors of human ADAM17; recombinant ADAM17, EDANS/DABCYL FRET peptide cleavage; AID 720648; P78536; inhibition, % at 6.95 µM; 0.83% of 370,000 active;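 active means inhibition above the mean of compounds lying between control limits plus 3 SD, set per campaign, cut at about 8.5% in these data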;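 further: 0% = DMSO-only wells as the low control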
Target sequence (P78536 215-824 limits assumed): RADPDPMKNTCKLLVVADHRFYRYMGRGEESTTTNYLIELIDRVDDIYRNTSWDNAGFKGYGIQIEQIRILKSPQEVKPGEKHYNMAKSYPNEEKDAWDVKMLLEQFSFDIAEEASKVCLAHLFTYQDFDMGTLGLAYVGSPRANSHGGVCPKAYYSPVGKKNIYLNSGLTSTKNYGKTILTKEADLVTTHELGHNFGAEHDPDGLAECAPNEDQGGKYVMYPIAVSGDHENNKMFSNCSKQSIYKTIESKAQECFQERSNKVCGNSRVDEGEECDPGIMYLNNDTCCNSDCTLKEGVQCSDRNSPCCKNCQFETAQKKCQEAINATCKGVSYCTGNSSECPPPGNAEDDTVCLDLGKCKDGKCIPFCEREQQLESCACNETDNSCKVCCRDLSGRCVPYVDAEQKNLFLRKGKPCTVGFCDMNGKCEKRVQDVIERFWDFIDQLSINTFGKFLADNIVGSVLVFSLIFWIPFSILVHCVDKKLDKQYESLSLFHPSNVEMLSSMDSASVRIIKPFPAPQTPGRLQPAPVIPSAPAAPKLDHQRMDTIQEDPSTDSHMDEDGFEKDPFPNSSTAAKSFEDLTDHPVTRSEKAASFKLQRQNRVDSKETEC
aDG glyco up – increases alpha dystroglycan glycosylation. 0.22% of 360,000 active. activation, % at 10 µM. Pro5-aDG cells, alpha-DG glycosylation AlphaScreen (IIH6); 0% Pro5, 100% B10-LARGE cell signal;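 active means activation of at least 8% versus controls, or a plate z-score of at least 8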;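 further: Pro5 are CHO cells carrying HIG-tagged alpha-DG that lacks glycosylation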
FAS TE block – FAS thioesterase (human) inhibition; inhibition, % at 15 µM; recombinant FAS-TE, OMFH fluorogenic substrate, fluorescence endpoint; P49327; 0.67% of 360,000 active;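 active means compounds whose normalised, plate-corrected inhibition of enzyme fluorescence in the single-dose primary screen is 50% or more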;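 further: 0% = DMSO with enzyme and 100% = substrate without enzyme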
ADAM10 ctr – counter-screen for ADAM17 exosite inhibitors: inhibitors of human ADAM10; inhibition, % at 6.95 µM; 47% of 2,900 active; shares compounds with ADAM17 inh; recombinant ADAM10, EDANS/DABCYL FRET peptide cleavage, 3 h;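 active means mean inhibition over the triplicate runs exceeds the activity threshold set in the earlier primary screen, cut at about 20% in these data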;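 further: 0% = DMSO wells and 100% = marimastat wells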
ADAM17 confirm – human ADAM17 inhibition, confirmation; shares compounds with ADAM17 inh; recombinant ADAM17, EDANS/DABCYL QFRET peptide cleavage; inhibition, % at 6.95 µM; 65% of 2,900 active; AID 743257;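 active means mean inhibition across replicates above the hit cutoff set in the primary screen, cut at about 8.5% in these data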;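 further: 0% = DMSO wells and 100% = marimastat wells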
* hit, by the source's call; . = not tested or not shown.

SMILES	GRIN3A LBD mod	ADAM10 inh	ADAM17 inh	aDG glyco up	FAS TE block	ADAM10 ctr	ADAM17 confirm
O=C(NCC1CCCO1)c1cnn2c1NC(c1ccccc1)CC2C(F)(F)F (stereo not given)	1	7	11*	0	-6	-6	-1
O=C(Nc1cccc(S(=O)(=O)NCc2ccco2)c1)c1cc(-c2ccccc2)nc2ccccc12	7	16	10*	0	35	31*	17*
Cc1ccc(C(C)c2c(C)c([N+](=O)[O-])cc(C)c2[N+](=O)[O-])cn1 (stereo not given)	0	-2	-3	0	32	.	.
COc1ccc(N(CC(=O)Nc2ccc(S(=O)(=O)N3CCOCC3)cc2)S(=O)(=O)c2ccc(F)cc2)cc1	-2	13	8	-1	16	.	.
COc1ccccc1NC(=O)CCCc1nc(-c2ccc(OC)c(OC)c2)no1	-1	-4	-3	0	0	.	.
O=C(/C=C/c1ccc(S(=O)(=O)NCc2ccco2)cc1)NCc1ccccc1Cl	-3	17	9.9*	0	13	0	4
O=C(Nc1ccc(S(=O)(=O)N2CCCCC2)cc1)c1ccc(CN2CCc3ccccc3C2)cc1	-2	16	8.8*	1	15	16	9.6*
Cc1nc2ccc(S(=O)(=O)NCC(=O)NCc3ccc4c(c3)OCO4)cc2s1	0	4	11*	0	-5	18	15*
CCOC(=O)C1=C(c2ccccc2)NC(=S)NC1c1cc([N+](=O)[O-])ccc1OC (stereo not given)	-5	12	9.2*	0	38	10	6
O=C(Nc1cccnc1)c1cccnc1	0	3	-4	0	-3	.	.
COCCOc1ccc(C(F)(F)F)cc1NC(=O)CN1C(=O)NC(C)(c2ccc3c(c2)OCO3)C1=O (stereo not given)	-8	18	12*	0	30	19	12*
COC(CNC(=O)c1cn(C)c2ccc(S(=O)(=O)N3CCOCC3)cc2c1=O)OC	2	10	7	0	-3	.	.
Cc1ccc(NC(=O)c2cc(S(=O)(=O)NCCC3=CCCCC3)ccc2F)cc1	14*	23*	14*	2	30	34*	18*
COc1ccc(-c2c(-c3ccc(S(C)(=O)=O)cc3)sc3ccc(OC)cc23)cc1	-1	-111	-27	0	22	.	.
C/C(=N\OCC(=O)Nc1ccc(F)c(F)c1F)c1cc2ccccc2o1	-8	4	0	0	48	.	.
C=C(C)CNC(=S)NNC(=O)CCn1c2ccc(Cl)cc2c2cc(Cl)ccc21	27*	19	9.7*	0	23	37*	23*
COc1ccc(C2(C)NC(=O)N(CC(=O)Nc3ccc4c(c3)OCO4)C2=O)cc1OC (stereo not given)	-2	12	11*	2	-7	13	9.0*
CCOC(=O)c1ccccc1N=N/C(C(C)=O)=C(/C)O	5	7	-2	0	0	.	.
CC(C)NC(=O)NC(=O)CSc1nnc(COc2ccccc2Cl)o1	0	7	1	0	-10	.	.
COc1cccc(CNCc2cccc(Br)c2)c1OC	1	4	-4	0	-1	.	.
O=C(Nc1ccc(Cl)cc1)Nc1ccc2c(c1)OCO2	2	-1	-7	0	1	.	.
COc1ccc(N(CC(=O)NC2CC3CCC2C3)S(=O)(=O)c2ccc(C)c([N+](=O)[O-])c2)cc1 (stereo not given)	-13	-6	-1	0	23	.	.
CCC(C)[C@H](N)c1nnc(SCC(=O)c2ccc(Cl)cc2)o1 (stereo not given in full)	2	15	9.2*	0	-3	-8	0
c1nc(NCc2ccc3c(c2)OCO3)c2cc(-c3ccc4c(c3)OCCO4)ccc2n1	-33	-88	-27	0	23	.	.
O=C1CC(c2ccco2)CC(O)=C1C=Nc1cc(Cl)ccc1O (stereo not given)	2	18	11*	1	25	-30	-6
